# Compound activity (PubChem)
# Compounds with a hit are over-represented: about 4.4% of the library has one in this group of screens.
# tim23-1 inh: inhibits growth of tim23-1 mutant yeast; inhibition, % at 20 µM; AID 463212; S. cerevisiae tim23-1 growth, BacTiter-Glo luminescence, 24 h; hit rate 1.3% among 330,000;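 active = growth inhibition of the mutant yeast at or above 50%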;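 also: temperature-sensitive mutant grown at 25 °C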
# SKKanGAS inh: inhibitors of SKKanGAS S. pyogenes growth in kanamycin (SK-promoter or general growth effect); BacTiter-Glo, 6 h; inhibition, % at 7.5 µM; hit rate 1.3% among 300,000;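 active = mean replicate score, as percent of positive control median, at least 50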;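 also: strain carries kanamycin resistance gene driven by streptokinase promoter and grows in 40 µg/ml kanamycin; loss of luminescence reflects streptokinase promoter inhibition or plain growth inhibition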
# TIM10 inh: growth inhibitors of TIM10 yeast strain; S. cerevisiae TIM10 strain growth, BacTiter-Glo luminescence, 24 h; inhibition, % at 10 µM; hit rate 1.4% among 330,000; AID 463195;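 active = inhibition of 40% or more at the single tested concentration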;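 also: wild-type TIM10 isogenic control strain grown at permissive 25 °C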
# PfHsp90 yeast 2: inhibits growth of yeast expressing Plasmodium falciparum Hsp90; AID 504621; inhibition, % at 9.4 µM; S. cerevisiae expressing PfHsp90, BacTiter-Glo ATP, 48 h; yeast lacking PDR1 and PDR3 efflux regulators; hit rate 0.32% among 310,000;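 active = every replicate shows inhibition above about 80%, whatever the replicate mean, limit read from the data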
# tim10-1 inh: tim10-1 yeast growth inhibition. S. cerevisiae tim10-1 ts strain growth, BacTiter-Glo, 24 h. inhibition, % at 20 µM. hit rate 2.2% among 330,000. AID 463190;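 active = inhibition of at least 40%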;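 also: mutant grown at 25 °C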
# tim10 confirm: TIM10 yeast growth inhibition, confirmed; shares compounds with TIM10 inh; S. cerevisiae tim10 strain growth, BacTiter-Glo luminescence, 24 h; inhibition, % at 10 µM; hit rate 63% among 4,600; AID 463215;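 active = inhibition of yeast growth at or above a set limit in either of two replicates at 10 µM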; also: this counterscreen used the strain with wild-type TIM10
# Numbers stand for hits; n = inactive; x = no result given.
SMILES,tim23-1 inh,SKKanGAS inh,TIM10 inh,PfHsp90 yeast 2,tim10-1 inh,tim10 confirm
COc1cccc2sc(Nc3nc(-c4cc5ccccc5oc4=O)cs3)nc12,x,n,x,n,x,x
Nc1nc(N2CCN(c3ccccn3)CC2)nc2ccccc12,n,n,n,n,n,x
O=C(NC(=S)Nc1ccc(S(=O)(=O)NC2CCCCC2)cc1)c1cccs1,n,n,41,n,n,38
NS(=O)(=O)c1ccc(CCNC(c2ccccc2)c2ccccc2)cc1,n,n,n,n,n,x
Cc1ccc(C(=O)C[n+]2cc(-c3ccc(C)cc3)n3c2CCCCC3)cc1,n,n,46,n,n,n
O=C(N/N=C/c1ccc([N+](=O)[O-])o1)c1cc(-c2ccncc2)nc2ccccc12,n,n,n,n,n,x
CCOc1ccc(-c2nc3n(c(=O)c2C#N)CCCS3)cc1,n,58,97,n,n,n
COc1ccc(-c2cn3cccnc3n2)cc1Br,n,n,46,n,n,55
CN(C)P(=O)(Nc1cccc2ccccc12)Nc1cccc2ccccc12,n,x,n,n,n,x
COc1ccc(N(CC(=O)N/N=C/c2cc(OC)ccc2OC)S(=O)(=O)c2ccccc2)cc1,n,n,55,n,n,n
COc1cc(SC)ccc1C(=O)Nc1ncc(Cl)cc1Cl,n,n,48,n,n,n
O=C(CC12CC3CC(CC(C3)C1)C2)N/N=C\c1ccc[nH]1,n,n,46,n,n,34
CCOC(=O)c1sc(NC(=O)c2ccc(S(=O)(=O)N(C)C)cc2)cc1C,n,n,n,n,n,x
CCN(CC(=O)Nc1ccc2c(c1)OCCO2)C(=O)c1ccc(C)c(S(=O)(=O)N2CCOCC2)c1,n,n,n,n,n,x
COc1ccc(-c2cn3cc(C)ccc3n2)cc1F,n,n,61,n,n,57
O=C(COC(=O)CN1C(=O)C(=O)c2ccccc21)OCN1C(=O)c2ccccc2C1=O,n,n,48,n,n,n
C[C@]12C(=O)N(c3ccccc3)C(=O)N1[C@H]1c3ccccc3OC[C@@H]1[C@H]2c1ccccc1,n,x,42,n,n,47
Cc1ccc(-n2c(C)cc(/C([O-])=C(/C(=S)Nc3ccc(F)c(Cl)c3)[n+]3ccccc3)c2C)cc1,n,n,41,x,n,n
COc1cc(C(=O)OC(C)c2ccc(F)cc2)ccc1OCC(=O)N1CCOCC1 (stereo unspecified),n,x,n,n,n,x
C=CCn1c(-c2csc3c2CCC(C)C3)n[nH]c1=S (stereo unspecified),n,n,43,n,n,n
O=C1C(Nc2cccc(O)c2)=C(N2CCCCC2)C(=O)c2ccccc21,n,n,46,n,n,40
O=C(N/N=C/c1ccccc1OCc1ccccc1)c1cccnc1,n,n,40,n,n,n
CCOC(=O)c1sc(=NC(=O)c2cccc(OC)c2)n(C)c1C,n,n,n,x,n,x
O=C(c1ccc([N+](=O)[O-])o1)N1CCN(Cc2ccccc2)CC1,n,n,43,n,n,38
CCNC(=O)CSc1nnc(-c2ccccc2Br)n1-c1cccc(C(F)(F)F)c1,n,n,47,n,n,n
SMILES,tim23-1 inh,SKKanGAS inh,TIM10 inh,PfHsp90 yeast 2,tim10-1 inh,tim10 confirm
Brc1ccc(-c2cn3nc4c(nc3n2)CCCC4)cc1,n,n,n,x,n,x
Cc1[nH]c2ccccc2c1C(=O)COC(=O)c1ccc([N+](=O)[O-])s1,n,51,71,n,n,83
O=C(C1CCCN(S(=O)(=O)c2cccc3nsnc23)C1)N1CC=C(c2ccccc2)CC1 (stereo unspecified),n,x,n,n,n,x
Cc1c(-n2cc(C(=O)O)c(=O)c3cc(F)c(N4CCCC(O)C4)c(F)c32)c(=O)n(-c2ccccc2)n1C (stereo unspecified),n,n,n,n,n,x
Cc1cc(/C(N)=N/OC(=O)c2ccccc2Cl)no1,n,n,n,n,n,x
Cc1cccc(Nc2nc(-c3cccs3)cs2)n1,n,n,n,n,n,x
NC(=O)/C=C\c1cn(-c2ccccc2)nc1-c1ccc2c(c1)OCCO2,n,n,n,n,n,x
O=C(Nc1nccs1)c1ccc2nccnc2c1,n,n,41,n,n,39
C[C@H](CO)N1C[C@H](C)[C@@H](CN(C)S(C)(=O)=O)Oc2ccc(NC(=O)CCN3CCOCC3)cc2C1=O,n,x,n,n,n,x
COc1ccc(CCNC(=O)c2cc([N+](=O)[O-])cc([N+](=O)[O-])c2)cc1OC,x,n,x,n,x,x
O=C1CC(N2CCC(c3nc4ccccc4o3)CC2)C(=O)N1c1ccc(Cl)c(C(F)(F)F)c1 (stereo unspecified),n,n,43,104,n,n
O=C(NC(Cc1ccccc1)C(=O)O)/C(=C/c1ccc(Cl)cc1)NC(=O)c1ccco1 (stereo unspecified),n,n,n,n,n,x
CCOC(=O)[C@H]1[C@H]2COc3ccc(C)cc3[C@@H]2N2C(=O)c3cc(F)ccc3NC(=O)[C@@]12C,n,x,n,n,n,x
Oc1ccccc1CNc1cnc2ccccc2c1,n,n,n,n,n,x
N/C(=N\OC(=O)CCC1CCCC1)c1ccccn1,n,n,n,n,n,x
O=Nc1nc2ncccn2c1-c1ccccc1,x,x,x,n,x,x
CC1CCN(CCCNC(=O)C2CC(=O)N(CCc3ccccc3)C2)CC1 (stereo unspecified),n,n,n,n,n,x
O=S(=O)(c1ccc(-c2csc(-c3cccnc3)n2)cc1)N1CCCCC1,n,n,48,x,n,n
NNc1nc(Nc2ccccc2)nc(N2CCCCC2)n1,n,n,41,n,n,n
COc1ccc(-c2n[nH]c(=S)n2C2CCCCC2)cc1,n,n,43,n,n,32
CCCCOc1c(Br)cc(/C=C2\N=C(C)OC2=O)cc1OCC,n,n,49,n,n,n
Cc1ccc(NC(=S)NC(=O)C2CCCC2)c(Br)c1,n,x,41,n,n,35
Cc1occc(=O)c1OCc1ccccc1,n,n,94,n,n,n
Cc1nc2oc3c(NCc4ccccc4)ncnc3c2c2c1COC(C)(C)C2,n,n,41,n,n,n
O=C(Oc1ccc2[nH]cc(CCN3C(=O)c4ccccc4C3=O)c2c1)c1ccco1,n,n,43,x,n,39
SMILES,tim23-1 inh,SKKanGAS inh,TIM10 inh,PfHsp90 yeast 2,tim10-1 inh,tim10 confirm
CCN(CC(=O)NCc1ccncc1)S(=O)(=O)c1ccccc1,n,n,n,n,n,x
Cc1cc(NC(=O)Nc2ccccc2Cl)no1,n,n,n,n,n,x
Cc1c(Cc2ccccc2)sc(NC(=O)c2ccco2)c1C(N)=O,n,n,51,n,n,51
c1csc(C2C3=C(Nc4ncnn42)c2ccccc2OC3)c1 (stereo unspecified),n,n,43,n,n,n
CCOC(=O)C1=C(C)Nc2ccccc2N=C1NC(=O)c1cc(C)on1,n,x,n,n,n,x
CC1(NC(=O)NCCCCCCNC(=O)NC2(C)CCS(=O)(=O)C2)CCS(=O)(=O)C1 (stereo unspecified),n,n,n,n,n,x
